# Bioassay records deposited in PubChem BioAssay by Small Molecule Screening Facility, UW Madison.
# RMI-FANCM inh = blocks RMI1/RMI2 complex binding to FANCM MM2 peptide | hit rate 0.58% among 70,000 | Fluorescence polarization, RMI core complex with F-MM2 peptide; hits give low values | FP signal (polarization) at 33 µM; in the data active = FP signal below about 40
# An asterisk follows results filed as active; ! = not active in a repeat. Only a selection was taken, and hits are over-represented in it overall.
SMILES,RMI-FANCM inh
CN(C)c1ccc(C2=CC(C3CC3)=C(C#N)C(=C(C#N)C#N)N2)cc1,31*
CCN(CC)CCN(C(=O)c1ccc(S(=O)(=O)N(CC)c2ccccc2)cc1)c1nc2cc3c(cc2s1)OCCO3,40*
COc1cc(-c2ccc(=O)n(CC(=O)Nc3ccc(F)cc3F)n2)cc(OC)c1OC,56
Cc1ccc(-n2c(C)nc3ccc(NC(=O)Nc4ccc(F)c(Cl)c4)cc3c2=O)cc1,72
COc1ccccc1-c1nnc2ccc(OCCNC(=O)c3ccc(F)cc3)nn12,67
Cc1cnc(C(=O)NCc2c(Cl)cccc2Oc2ccccc2)cn1,55
CCOc1ccccc1C(=O)Nc1ccc2c(c1)CN(S(=O)(=O)c1ccccc1)CC2,79
COc1ccc(SCC(=O)Nc2ccc(F)cc2F)cc1,52
Cc1ccc(S(=O)(=O)N=C2C=CC(=NS(=O)(=O)c3ccc(C)cc3)C=C2)cc1,0*
Fc1ccc(C(c2ccc(F)cc2)N2CCN(C/C=C/c3ccccc3)CC2)cc1,24*!
N#Cc1c(-c2ccc3c(c2)OCO3)cc(-c2ccccc2O)[nH]c1=O,76
Fc1cc2[nH]cnc2cc1Cl,62
Cc1ccc(S(=O)(=O)CC(=O)Nc2sc3c(c2C(N)=O)CCN(C(C)C)C3)cc1,57
N/C(=N/OC(=O)c1ccc(Cl)cc1)c1ccc(S(=O)(=O)N2CCOCC2)cc1,54
CC(C)(O)C#Cc1ccc(/C=N\Nc2ncc(Cl)cc2C(F)(F)F)cc1,56
CC(NS(=O)(=O)c1ccc2c(c1)Cc1cc(S(=O)(=O)NC(C)C(=O)O)ccc1-2)C(=O)O (centres undefined),60
CCc1cc(Cl)c(OC)c(C(=O)NC[C@@H]2CCCN2CC)c1O,45
CC(C)NC(=O)C(=O)NCC(c1ccco1)N(C)C (centres undefined),66
COc1ccc(SCC(=O)Nc2cccc(Cl)c2Cl)cc1,52
COc1ccc(-c2nc(SC(CC(=O)NCCN3CCOCC3)c3ccc(OC)cc3)n[nH]2)cc1 (centres undefined),22*
Nc1cc(Cl)ccn1,55
COc1cccc(CSc2nc(CC(=O)Nc3ccc(C)c(C)c3)cc(=O)[nH]2)c1,64
CC(C)N1CCc2c(sc(NC(=O)Cc3ccc(F)cc3)c2-c2nc3ccccc3s2)C1,500
COC(=O)c1ccccc1NS(=O)(=O)c1cc(S(=O)(=O)Nc2ccccc2C(=O)OC)c2cccc3c2c1NC3=O,30*
Cc1cc(C)c(NC(=O)COC(=O)c2cccc3c2-c2ccccc2C3=O)c(C)c1,63
SMILES,RMI-FANCM inh
Cc1ccc(-c2csc3c(=O)n(C)c(SCC(=O)NCc4ccccc4)nc23)cc1,63
CC(C)CNC(CC(=O)Nc1ccc(S(N)(=O)=O)cc1)C(=O)O (centres undefined),55
CN1C(=O)C(C)(C)COc2ccc(NC(=O)c3ccccc3C(F)(F)F)cc21,68
CSc1ccc(NC(=O)CCCc2ccccc2)nn1,64
CCOC(=O)c1ccc(N2CCOCC2)c(NS(=O)(=O)c2ccccc2[N+](=O)[O-])c1,52
NC(=O)C1Cc2ccccc2N1C(=O)C1CC1 (centres undefined),66
Cc1nn2c(N)csc2nc1=O,19*
CC(=O)Nc1ccc(S(=O)(=O)Nc2ccc(C(F)(F)F)cc2)cc1,58
COCC(=O)NCCOc1ccc2nnc(-c3ccccc3)n2n1,26*
CC(=O)Nc1nnc(-c2ccc3c(c2)OCO3)o1,64
Cc1ccc(S(=O)(=O)N2CCCC(C(=O)Nc3nnc(-c4cc(C)nn4C)o3)C2)cc1 (centres undefined),65
NC(=O)c1ccc(NC(=O)CC2CSc3nc4c(cnn4-c4ccccc4)c(=O)n32)cc1 (centres undefined),79
Cc1ccc(-c2csc(NNC3=NCCCCC3)n2)cc1,53
CSc1ccc(C(=O)N2CCN(c3ccccc3)CC2)cc1,54
O=C(NCc1cccs1)c1csc2nc(-c3ccc(F)cc3)cn12,71
Cc1cc(-c2ccccn2)c(-c2cc(Cl)cc(Cl)c2)[nH]1,32*
CC(=O)c1ccc(C(=O)Nc2nc(-c3ccc(C)cc3)cs2)cc1,77
Cc1ccc(-c2csc3ncnc(Nc4ccc(Cl)c(C(F)(F)F)c4)c23)cc1,78
O=C(CC(c1ccccc1)c1ccccc1)NC1CC(=O)N(c2ccccc2)C1 (centres undefined),52
O=C(CCCc1ccccc1)Nc1ccc(SCC(=O)N2CCCC2)nn1,43
Cc1ccc2nc(C)c(NC(=O)c3ccccc3C)c(=O)n2c1,73
O=C(NC(=O)N1CCN(c2ccc(F)cc2)CC1)c1ccccc1,61
COc1cccc(NC(=O)C(=O)NCC(c2ccc3c(c2)CCN3C)N(C)C)c1 (centres undefined),68
Cc1nc(-c2ccccn2)n[nH]1,63
Cc1ccc(C)c(Cn2cnc3c(-c4cccc(Cl)c4)csc3c2=O)c1,66
SMILES,RMI-FANCM inh
O=C(c1csc2nc(-c3ccc(F)cc3)cn12)N1CCc2ccccc21,70
COc1ccc(OC)c2sc(N(CC3CCCO3)C(=O)COc3ccccc3F)nc12 (centres undefined),65
COc1cc2[nH]c3c(=O)n(CC(=O)Nc4ccc(C(C)C)cc4)cnc3c2cc1OC,119
Cc1cccc(C(=O)O)c1O,60
COc1ccc(C2c3sc(=O)[nH]c3SC3C4CC(C5C(=O)N(c6ccccc6)C(=O)C45)C23)cc1 (centres undefined),56
N#C/C(=C\c1ccc(-c2cccc(C(F)(F)F)c2)o1)C(N)=S,41
O=C(c1ccccc1F)N1CCN(Cc2nc(-c3cccs3)cs2)CC1,62
O=C(OCCOc1ccc(Cl)cc1Cl)c1ccccc1Cl,57
Cc1ccc(S(=O)(=O)N=C2C=CC(=O)C(Cl)=C2)c(C)c1,-12*
CC1(C)CC(=O)c2c(nc(SCC(=O)c3ccc(Cl)c(Cl)c3)c(C#N)c2-c2ccccc2)C1,131
CCCCC(=O)Nc1sc2c(c1C(N)=O)CCN(C(C)=O)C2,69
N#C/C(=C/c1ccoc1-c1ccc([N+](=O)[O-])cc1)C(N)=S,24*
CCOC(=O)CCC(=O)NCc1nnnn1-c1ccc(Cl)cc1,55
Cn1cccc1C(CNC(=O)c1ccc2c(c1)OCO2)N1CCc2ccccc2C1 (centres undefined),60
CCCOc1ccc(-c2cc(C(=O)N=Nc3c(O)[nH]c4ccccc34)[nH]n2)cc1,58
CC(=O)N1CCc2ccc(NC(=O)c3c(-c4ccccc4Cl)noc3C)cc21,66
COc1cn(CC(=O)Nc2ccc(Br)cc2)c(CN2CCC(C)CC2)cc1=O,57
CSc1ccc(NC(=O)c2ccc(Cl)s2)cc1,70
CC1(C)CC2C1CCC1(C)OC1CCC2(C)O (centres undefined),67
CN(C)c1ccc(C(=O)N/N=C\c2cc(Cl)cc(Cl)c2O)cc1,52
CCOC(=O)c1ccc(N)cc1,56
Cc1ccc(C(=O)Nc2sc3c(c2-c2nc4ccccc4s2)CCN(C(C)C)C3)c(C)c1,36
OCCN/N=C\c1cc(Cl)cc(Cl)c1O,40
O=c1cc(O)n(Cc2ccco2)c(=S)[nH]1,26*
O=c1c(-c2ccccc2)coc2cc(O)cc(O)c12,33*
